Source: PubChem BioAssay (NCI)
Compounds without any hit were thinned out: in the full panel of roughly 83,000, 20% have a hit.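 Activity criterion: percent growth below 10, measured after cells in 96-well plates were exposed to a single compound concentration for 48 hours.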 A number with no mark means an inactive call. Calls of active or inactive are those of the source.

System: HOP-92 NSCLC
Test: NCI-60 one-dose screen, 48 h (100 = growth as untreated, 0 = no growth, -100 = all killed)
Conditions: 10 µM unless noted

Point of comparison: `CNC(=O)c1cc(Oc2ccc3nc(NC(=O)NC(C)C)sc3c2)ccn1`, growth 63.3%. Against it:
- O=C(Nc1ccc(Cl)cc1)C1=NCCCCN1 — higher, 89.9%
- Fc1ccc(/C=C/c2cc(/C=C/c3ccc(F)cc3)n(-c3cc(F)cc(F)c3)n2)cc1 — higher, 83%
- Nc1n[nH]c2cccc(C#Cc3cccc(C(=O)Nc4ccc(Cl)c(C(F)(F)F)c4)c3)c12 — lower, 20.1%
- CC/C(=C(/c1ccc(Cl)cc1)c1ccc(OCCN2CCCCCC2)cc1)c1ccccc1 — higher, 80.3%
- CC(=O)CC(=O)c1ccccc1.[Cu+2] — higher, 120%
- N/C(=N\c1nc2ccccc2s1)NC(=O)Nc1ccccc1 — lower, 53.2%
- CCOC(=O)/C(=C\c1ccccc1Cl)P(=O)(OCC)OCC — lower, 60%
- O=C(/C=C/c1ccc(Cl)cc1)c1ccc(-n2cc(CN3CCN(c4cc5c(cc4F)c(=O)c(C(=O)O)cn5C4CC4)CC3)nn2)cc1 — higher, 84.8%
- COc1cc2cc(Oc3ccc(NC(=O)Nc4ccc(Cl)c(Cl)c4)cc3)c(C)nc2cc1OCCN1CCCCC1 — higher, 75.1%
- CCN(CC)CCN1C(=O)c2c(c(C)c3c(oc4cc(OC)ccc43)c2C)C1=O — higher, 100%
- Cn1ncc(CC(=O)O)c1-n1nnc2cc(Cl)ccc2c1=O — higher, 105%
- COc1ccc(CNc2ccc3nc(CCC4CCCCC4)[nH]c3c2)cc1 — lower, 38.3%
- CC(C)(C)[C@H](OCc1cn([C@H]2C[C@@H](O)[C@@H](CO)O2)c(=O)[nH]c1=O)c1ccc(C#Cc2ccccc2)cc1[N+](=O)[O-] — lower, 58.1%
- COCCn1cc(-c2nc(-c3cc4cccnc4n3C)cs2)c2cc(OC)ccc21 — lower, 31.4%
- Cc1ccc(S(=O)(=O)N(CCC(=O)O)c2ccccc2)cc1 — higher, 102%
- CCOC(=O)/C(=C/c1ccc([N+](=O)[O-])cc1)C(=O)c1ccccc1 — lower, 32.4%
- CC(C)C(=O)Nc1ncc(C(=O)NCCN(Cc2ccccc2)C(=O)c2ccc(S(=O)(=O)Nc3ccccc3)cc2)s1 — higher, 106%
- OC1CSSC1Cn1cnc2c(Nc3ccc(F)c(Cl)c3)ncnc21 (centres undefined) — higher, 137%
- CN1C(=O)N(C)C2C1NN=c1s/c(=C\c3ccc(F)cc3)c(=O)n12 (centres undefined) — lower, 47%
- CCN1C(=O)N(CC)C2C1NN=c1s/c(=C\c3ccc(F)cc3)c(=O)n12 (centres undefined) — lower, 43.6%
- CC(C)c1nc(N(C)S(C)(=O)=O)nc(-c2ccc(F)cc2)c1/C=C/C(=O)C[C@@H](O)CC(=O)O — higher, 84.2%
- C=C(C)[C@@H]1CC[C@]2(COCCCNCCCN)CC[C@]3(C)[C@H](CC[C@@H]4[C@@]5(C)CC[C@H](OCCCN)C(C)(C)[C@@H]5CC[C@]43C)[C@@H]12 — higher, 75.3%
- C=C(C)[C@@H]1CC[C@]2(COC(=O)c3cccnc3)CC[C@]3(C)[C@H](CC[C@@H]4[C@@]5(C)CCCN(C(=O)c6cccnc6)C(C)(C)[C@@H]5CC[C@]43C)[C@@H]12 — lower, 32.9%
- COc1cccc(C2C(C#N)=C(N)Oc3c2ccc2ccccc32)c1 (centres undefined) — lower, 46.5%
- CCN1C(=O)N(CC)C2C1NN=c1s/c(=C3\C(=O)N(C)c4ccccc43)c(=O)n12 (centres undefined) — lower, 56.8%
- O=C(Nc1ncc(Cc2ccccc2)s1)c1ccc2c(c1)OCCO2 — lower, 57.8%
- CC(C)(C)CC(C)(C)Nc1c(-c2c(O)c3ccccc3oc2=O)nc2sccn12 — higher, 107%
- COc1ccc(Cn2cc3c(c2)-c2oncc2CC3)cc1 — higher, 70.1%

With `COC(CCP(=O)(c1ccccc1)c1ccccc1)(C(=O)c1ccccc1)c1ccccc1` (centres undefined) the growth was -8.84% (active).
For `CN1CCN(Cc2ccc(NC(=O)c3cncc(C#Cc4cnc(N)c5ccc(C#N)cc45)c3)cc2C(F)(F)F)CC1`, the growth was -15.2% (active).
`N#C/C(=C\c1cccc2cnccc12)N1N=NC2C=CC=CC21` (centres undefined) was tested, and the growth was -14.6% (active).
With `Cc1c2cnccc2c(C)c2c1c1cc(C(=O)O)ccc1n2C` the growth was -3.06% (active).
With `C=CN(C(=O)N1CCN(c2cc3c(cc2F)c(=O)c(C(=O)O)cn3C2CC2)CC1)c1nc(-c2ccc(C)cc2)cs1` the growth was -10.4% (active).
For `CCCCCCCCNc1ncnc2c1ncn2Cc1nnc2c3ccccc3c(Cl)nn12`, the growth was 3.23% (active).
With `COC(=O)c1cc(-c2cc(OC)c(OC)c(OC)c2)[nH]c1N/N=C/c1c(Cl)cccc1Cl` the growth was -34.8% (active).
For `COc1ccc(Nc2nc(Nc3cc(C)[nH]n3)c3cc(OC)c(OC)cc3n2)cc1`, the growth was -84.6% [20 µM] (active).
`C#Cc1cccc(Nc2ncnc3ccc(-c4cnc(Cl)c(NS(C)(=O)=O)c4)cc23)c1` was tested, and the growth was -17.1% (active).
`COc1cc(/C=C/c2cc(/C=C/c3ccc(O)c(OC)c3)n(C(=O)Nc3ccc(C)cc3C)n2)ccc1O` was tested, and the growth was -27% (active).
